# Data from the supplement of paper PMC4466140.
# Legend:
# Assay in all cases: SPOT peptide array binding signal intensity (averaged, normalized) (arbitrary units (background-subtracted, floor 0; scale differs between SH3 domains)); higher = stronger binding of the SH3 domain to the peptide
# [1] = target: AgAbp1
# How it was run: (§1)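 Peptides were synthetic 15-mers on cellulose membranes, with every cysteine replaced by serine. They were incubated overnight at 4°C with GST-SH3 domains from four yeast species at 10 μg/ml in TBS-based blocking buffer. Binding signal, the replicate-averaged normalized and background-subtracted spot intensity, is in arbitrary units that differ between domains.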
# [2] = target: AgBbc1
# How it was run: as §1
# [3] = target: AgBem1-D1
# How it was run: as §1
# [4] = target: AgBzz1-D1
# How it was run: as §1
# [5] = target: AgBzz1-D2
# How it was run: as §1
# [6] = target: AgCyk3
# How it was run: as §1
# [7] = target: AgFus1
# How it was run: as §1
# [8] = target: AgHof1
# How it was run: as §1
# [9] = target: AgHse1
# How it was run: as §1
# [10] = target: AgLsb1
# How it was run: as §1
# [11] = target: AgLsb4
# How it was run: as §1
# [12] = target: AgMyo5
# How it was run: as §1
# [13] = target: AgNbp2
# How it was run: as §1
# [14] = target: AgRvs167
# How it was run: as §1
# [15] = target: AgSho1
# How it was run: as §1
# [16] = target: AgSla1-D1-D2
# How it was run: as §1
# [17] = target: AgSla1-D3
# How it was run: as §1
# [18] = target: CaAbp1-D1
# How it was run: as §1
# [19] = target: CaAbp1-D2
# How it was run: as §1
# [20] = target: CaBbc1
# How it was run: as §1
# [21] = target: CaBem1-D1
# How it was run: as §1
# [22] = target: CaBzz1-D1
# How it was run: as §1
# [23] = target: CaBzz1-D2
# How it was run: as §1
# [24] = target: CaCyk3
# How it was run: as §1
# [25] = target: CaFus1
# How it was run: as §1
# [26] = target: CaHof1
# How it was run: as §1
# [27] = target: CaHse1
# How it was run: as §1
# [28] = target: CaLsb1
# How it was run: as §1
# [29] = target: CaLsb4
# How it was run: as §1
# [30] = target: CaMyo5
# How it was run: as §1
# [31] = target: CaNbp2
# How it was run: as §1
# [32] = target: CaRvs167
# How it was run: as §1
# [33] = target: CaRvs167-3
# How it was run: as §1
# [34] = target: CaSho1
# How it was run: as §1
# [35] = target: CaSla1-D1-D2
# How it was run: as §1
# [36] = target: CaSla1-D3
# How it was run: as §1
# [37] = target: ScAbp1
# How it was run: as §1
# [38] = target: ScBbc1
# How it was run: as §1
# [39] = target: ScBem1-D1
# How it was run: as §1
# [40] = target: ScBzz1-D1
# How it was run: as §1
# [41] = target: ScBzz1-D2
# How it was run: as §1
# [42] = target: ScCyk3
# How it was run: as §1
# [43] = target: ScFus1
# How it was run: as §1
# [44] = target: ScHof1
# How it was run: as §1
# [45] = target: ScHse1
# How it was run: as §1
# [46] = target: ScLsb1
# How it was run: as §1
# [47] = target: ScLsb2
# How it was run: as §1
# [48] = target: ScLsb3
# How it was run: as §1
# [49] = target: ScLsb4
# How it was run: as §1
# [50] = target: ScMyo3
# How it was run: as §1
# [51] = target: ScMyo5
# How it was run: as §1
# [52] = target: ScNbp2
# How it was run: as §1
# [53] = target: ScPex13
# How it was run: as §1
# [54] = target: ScRvs167
# How it was run: as §1
# [55] = target: ScSho1
# How it was run: as §1
# [56] = target: ScSla1-D1-D2
# How it was run: as §1
# [57] = target: ScSla1-D3
# How it was run: as §1
# [58] = target: SpAbp1-D1
# How it was run: as §1
# [59] = target: SpBbc1
# How it was run: as §1
# [60] = target: SpBzz1-D1
# How it was run: as §1
# [61] = target: SpBzz1-D2
# How it was run: as §1
# [62] = target: SpCyk3
# How it was run: as §1
# [63] = target: SpHof1
# How it was run: as §1
# [64] = target: SpHof1-2
# How it was run: as §1
# [65] = target: SpHof1-3
# How it was run: as §1
# [66] = target: SpHse1
# How it was run: as §1
# [67] = target: SpLsb1
# How it was run: as §1
# [68] = target: SpLsb4
# How it was run: as §1
# [69] = target: SpMyo1
# How it was run: as §1
# [70] = target: SpNbp2
# How it was run: as §1
# [71] = target: SpPex13
# How it was run: as §1
# [72] = target: SpRvs167
# How it was run: as §1
# [73] = target: SpSla1-D1-D2
# How it was run: as §1
# [74] = target: SpSla1-D3
# How it was run: as §1
binder,measurement,setting,value
PPPPPPPPPPLPQSL,SPOT peptide array binding signal intensity,[1],6.5
same,SPOT peptide array binding signal intensity,[2],≤ 0
same,SPOT peptide array binding signal intensity,[3],≤ 0
same,SPOT peptide array binding signal intensity,[4],23.5
same,SPOT peptide array binding signal intensity,[5],≤ 0
same,SPOT peptide array binding signal intensity,[6],1
same,SPOT peptide array binding signal intensity,[7],≤ 0
same,SPOT peptide array binding signal intensity,[8],366
same,SPOT peptide array binding signal intensity,[9],18
same,SPOT peptide array binding signal intensity,[10],≤ 0
same,SPOT peptide array binding signal intensity,[11],≤ 0
same,SPOT peptide array binding signal intensity,[12],561
same,SPOT peptide array binding signal intensity,[13],33
same,SPOT peptide array binding signal intensity,[14],≤ 0
same,SPOT peptide array binding signal intensity,[15],3
same,SPOT peptide array binding signal intensity,[16],1
same,SPOT peptide array binding signal intensity,[17],1.5
same,SPOT peptide array binding signal intensity,[18],29.5
same,SPOT peptide array binding signal intensity,[19],≤ 0
same,SPOT peptide array binding signal intensity,[20],≤ 0
same,SPOT peptide array binding signal intensity,[21],5
same,SPOT peptide array binding signal intensity,[22],2040
same,SPOT peptide array binding signal intensity,[23],268
same,SPOT peptide array binding signal intensity,[24],1
same,SPOT peptide array binding signal intensity,[25],23
same,SPOT peptide array binding signal intensity,[26],0.75
same,SPOT peptide array binding signal intensity,[27],2.25
same,SPOT peptide array binding signal intensity,[28],0.5
same,SPOT peptide array binding signal intensity,[29],≤ 0
same,SPOT peptide array binding signal intensity,[30],156
same,SPOT peptide array binding signal intensity,[31],67.5
same,SPOT peptide array binding signal intensity,[32],≤ 0
same,SPOT peptide array binding signal intensity,[33],≤ 0
same,SPOT peptide array binding signal intensity,[34],4
same,SPOT peptide array binding signal intensity,[35],≤ 0
same,SPOT peptide array binding signal intensity,[36],≤ 0
same,SPOT peptide array binding signal intensity,[37],1
same,SPOT peptide array binding signal intensity,[38],≤ 0
same,SPOT peptide array binding signal intensity,[39],≤ 0
same,SPOT peptide array binding signal intensity,[40],4
same,SPOT peptide array binding signal intensity,[41],2
same,SPOT peptide array binding signal intensity,[42],≤ 0
same,SPOT peptide array binding signal intensity,[43],≤ 0
same,SPOT peptide array binding signal intensity,[44],92.8
same,SPOT peptide array binding signal intensity,[45],19
same,SPOT peptide array binding signal intensity,[46],≤ 0
same,SPOT peptide array binding signal intensity,[47],≤ 0
same,SPOT peptide array binding signal intensity,[48],49
same,SPOT peptide array binding signal intensity,[49],≤ 0
same,SPOT peptide array binding signal intensity,[50],1500
same,SPOT peptide array binding signal intensity,[51],677
same,SPOT peptide array binding signal intensity,[52],≤ 0
same,SPOT peptide array binding signal intensity,[53],526
same,SPOT peptide array binding signal intensity,[54],≤ 0
same,SPOT peptide array binding signal intensity,[55],28.5
same,SPOT peptide array binding signal intensity,[56],3.5
same,SPOT peptide array binding signal intensity,[57],≤ 0
same,SPOT peptide array binding signal intensity,[58],4
same,SPOT peptide array binding signal intensity,[59],1
same,SPOT peptide array binding signal intensity,[60],4430
same,SPOT peptide array binding signal intensity,[61],41
same,SPOT peptide array binding signal intensity,[62],≤ 0
same,SPOT peptide array binding signal intensity,[63],≤ 0
same,SPOT peptide array binding signal intensity,[64],4
same,SPOT peptide array binding signal intensity,[65],≤ 0
same,SPOT peptide array binding signal intensity,[66],13.5
same,SPOT peptide array binding signal intensity,[67],0.5
same,SPOT peptide array binding signal intensity,[68],23
same,SPOT peptide array binding signal intensity,[69],1510
same,SPOT peptide array binding signal intensity,[70],17
same,SPOT peptide array binding signal intensity,[71],≤ 0
same,SPOT peptide array binding signal intensity,[72],72.5
same,SPOT peptide array binding signal intensity,[73],≤ 0
same,SPOT peptide array binding signal intensity,[74],≤ 0
PSPSSSPPPIPKTAN,SPOT peptide array binding signal intensity,[1],6.5
same,SPOT peptide array binding signal intensity,[2],2.5
same,SPOT peptide array binding signal intensity,[3],5
same,SPOT peptide array binding signal intensity,[4],2
same,SPOT peptide array binding signal intensity,[5],22.5
same,SPOT peptide array binding signal intensity,[6],1
same,SPOT peptide array binding signal intensity,[7],0.5
same,SPOT peptide array binding signal intensity,[8],≤ 0
same,SPOT peptide array binding signal intensity,[9],27
same,SPOT peptide array binding signal intensity,[10],1
same,SPOT peptide array binding signal intensity,[11],≤ 0
same,SPOT peptide array binding signal intensity,[12],1760
same,SPOT peptide array binding signal intensity,[13],≤ 0
same,SPOT peptide array binding signal intensity,[14],2.33
same,SPOT peptide array binding signal intensity,[15],2.5
same,SPOT peptide array binding signal intensity,[16],2.5
same,SPOT peptide array binding signal intensity,[17],≤ 0
same,SPOT peptide array binding signal intensity,[18],≤ 0
same,SPOT peptide array binding signal intensity,[19],9
same,SPOT peptide array binding signal intensity,[20],1
same,SPOT peptide array binding signal intensity,[21],≤ 0
same,SPOT peptide array binding signal intensity,[22],112
same,SPOT peptide array binding signal intensity,[23],15
same,SPOT peptide array binding signal intensity,[24],1
same,SPOT peptide array binding signal intensity,[25],31.5
same,SPOT peptide array binding signal intensity,[26],≤ 0
same,SPOT peptide array binding signal intensity,[27],≤ 0
same,SPOT peptide array binding signal intensity,[28],≤ 0
same,SPOT peptide array binding signal intensity,[29],4.5
same,SPOT peptide array binding signal intensity,[30],386
